The values that follow come from PubChem BioAssay (NCATS).

Values joined by “and” are separate entries in the source; they are usually repeats but may differ in a detail not shown here. Identical values can stand only once. Values without a mark were called inactive. Records with an inconclusive call do not appear. Active and inactive are the calls of the source. Unless noted, calls follow the shape of the dose curve; as a rule, active = well fitted curve in the direction sought with a large enough effect; inconclusive = small, poorly fitted or top-dose-only effect, or another doubt; inactive = no such curve, though single readings can be large; an effect the other way counts as inactive or inconclusive. Where only a bound is given, the exact number is not on record here.

Test [1] can be described thus: Cell Viability - BJ (AID 421; calls by dose curve;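 also: potency is read from the fitted curve at half-maximal effect; cells exposed to compound for 40 hours at 37 °C before readout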). As to conditions: BJ fibroblast viability, qHTS. Summed up: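 Cytotoxicity as drop in intracellular ATP (CellTiter-Glo, 20 min RT) after 40 hr compound exposure of BJ fibroblasts at 37 °C. Titrations scaled between DMSO and 100 uM tamoxifen, Hill-fitted for AC50.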
Test [2] is described as follows: Cell Viability - HepG2 (AID 433; calls by dose curve;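 also: potency is read from the fitted curve at half-maximal effect; potency for ATP loss meaning cytotoxicity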). As to conditions: qHTS. Summed up:
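Read-out is luciferase-based quantitation of cellular ATP as a measure of viable HepG2 cells after 40 h treatment at 37 °C. Signal decrease is scaled between DMSO-only and 100 uM tamoxifen controls, with AC50 fitted by the Hill equation.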

Test [3] is described as follows: Cell Viability - MRC5 (AID 434; calls by dose curve;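 also: potency is read from the fitted curve at half-maximal effect; potency reflects cytotoxicity seen as loss of intracellular ATP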). The settings on record: MRC5 lung fibroblast viability, qHTS. Summed up:
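qHTS cytotoxicity in human lung fibroblast MRC5 cells; 40 hr treatment, 37 °C; cellular ATP by luciferase luminescence; DMSO = 0%, 100 uM tamoxifen = 100% inhibition; Hill-fit AC50.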

Test [4] can be described thus: Cell Viability - NIH 3T3 (AID 541).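 Also: plate controls were DMSO alone for no effect and tamoxifen positive control for full effect; nearly all actives have a fitted effect of over 25% in size.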 As to conditions: NIH 3T3 cell viability, qHTS; activity change, negative = cytotoxicity: at 92.2 µM (top of the series). Summed up: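 Luminescent ATP signal (CellTiter-Glo) served as the viability read-out after NIH 3T3 cells were exposed to compounds over a concentration range for 40 hr at 37 °C. Hill-equation modelling of concentration-response data gave AC50.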

Test [5] can be described thus: Cell Viability - HUV-EC-C (AID 542). Also: % is scaled to controls: 0 for no effect and ±100 for the full control effect; nearly all actives have a fitted effect of over 35% in size. The settings on record: HUV-EC-C endothelial cell viability, qHTS; series mostly up to 92.2 µM. Summed up: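 qHTS cytotoxicity: HUV-EC-C, 1000 cells/well, 5 hr settle, compound 40 hr 37 °C, CellTiter-Glo, luminescence. AC50 via Hill equation.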
Test [6] is described as follows: Cell Viability - H-4-II-E (AID 543). Also: nearly all actives have a fitted effect of over 35% in size. Also: potency is read from the fitted curve at half-maximal effect. As to conditions: H-4-II-E rat hepatoma viability; series mostly up to 92.2 µM. In short, it runs like this: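 Luminescent ATP signal (CellTiter-Glo) served as the viability read-out, with cytotoxicity seen as a concentration-dependent ATP drop. Cells were treated for 40 hours in complete medium. AC50 values derive from Hill-equation modelling.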

The nature of test [7]: Cell Viability - SH-SY5Y (AID 544). Also: nearly all actives have a fitted effect of over 55% in size. As to conditions: SH-SY5Y neuroblastoma cell viability; viability change, negative = cytotoxic: at 92.2 µM (top of the series). In short, it runs like this:
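Luminescent ATP read-out (CellTiter-Glo) measures loss of viable SH-SY5Y neuroblastoma cells after 40 hr compound exposure at 37 °C. AC50 values derive from standard Hill modelling of qHTS concentration-response data.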

Test [8] is described as follows: Cell Viability - Renal Proximal Tubule (AID 545). Also: nearly all actives have a fitted effect of over 40% in size. As to conditions: renal proximal tubule cells viability; at 91.7 µM (top of the series), primary cells of rat origin unless noted. In short, it runs like this: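 Luminescent ATP signal (CellTiter-Glo) served as the viability read-out after 40 hr compound exposure of freshly isolated rat proximal tubule cells at 37 °C. Concentration-dependent ATP loss was fitted with the Hill equation to give AC50.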

Test [9] is described as follows: Cellular Toxicity (caspase-3) HepG2 (AID 654).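 Also: cells exposed to compound for 16 hours before reading.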 As to conditions: HepG2 caspase-3 activation, luminescence, 0% = DMSO only, 100% = tamoxifen; series mostly up to 92.2 µM. In short, it runs like this: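 Cells plated 5 hr at 37 °C, compound added, incubated 16 hr at 37 °C. Caspase-Glo 3/7 reagent followed, 20 min at room temperature, then luminescence read. Activation scored as signal increase; AC50 from Hill fit.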

Test [10] can be described thus: Cellular Toxicity (caspase-3) Jurkat (AID 655).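 Also: cells exposed to compound for 16 h at 37 °C before reading.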 As to conditions: Jurkat caspase-3 activation, luminescence, DMSO = 0%, tamoxifen = 100%; at 92.2 µM (top of the series). In short, it runs like this:
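5000 Jurkat cells/well; compound 16 hr, 37 °C; Caspase-Glo 3/7 added, 20 min RT; luminescence read. Norm: DMSO = 0%, tamoxifen 100 uM = 100%. AC50, Hill model.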

Test [11] can be described thus: Cellular Toxicity (caspase-3) HUV-EC-C (AID 656). As to conditions: HUV-EC-C cells, caspase-3 activation (apoptosis), vehicle = 0, 100 µM tamoxifen = 100%; series mostly up to 92.2 µM. Summed up: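 qHTS; HUV-EC-C, 1000 cells/well; 5 hr settle, 16 hr cmpd, 37°C; Caspase-Glo 3/7, 20 min RT; luminescence. Norm: DMSO = 0%, tamoxifen 100 uM = 100%. Hill-fit AC50.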
The nature of test [12]: Cellular Toxicity (caspase-3) SHSY5Y (AID 657).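 Also: cells exposed to compound for 16 hours at 37 °C.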 The settings on record: SH-SY5Y caspase-3 activation, DMSO zero, 10 µM staurosporine = 100%; series mostly up to 91.7 µM. In short, it runs like this:
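qHTS, SH-SY5Y, 1500 cells/well, 5 h pre-incubation 37 °C; compound 16 h 37 °C; Caspase-Glo 3/7 1 h RT; luminescence. Norm.: DMSO = 0, 10 uM staurosporine = 100%. Hill fit → AC50.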

A short description of test [13]: Cellular Toxicity (caspase-3) BJ (AID 658). As to conditions: BJ fibroblasts, luminescence, normalized: DMSO 0%, staurosporine 100%; series mostly up to 91.7 µM. In short, it runs like this:
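Readout: Caspase-Glo 3/7 luminescence increase in BJ cells after 16 hr treatment at 37 °C. Staurosporine and tamoxifen served as positive controls; AC50 values came from Hill modelling of data normalized to DMSO and 10 uM staurosporine.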

Test [14] is described as follows: Cellular Toxicity (caspase-3) MRC-5 (AID 659). The settings on record: MRC-5 cells, luminescence, normalized: DMSO 0%, 10 µM staurosporine 100%; series mostly up to 91.7 µM. Summed up:
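Concentration-dependent caspase 3/7 activation is measured in human normal lung fibroblasts (MRC-5) following 16-hour treatment. AC50 values come from standard Hill-equation modeling of luminescence normalized to DMSO and 10 uM staurosporine.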

Test [15] in a line: Cellular Toxicity (caspase-3) SK-N-SH (AID 661). The settings on record: SK-N-SH caspase-3 activation, qHTS, DMSO as zero, staurosporine as full; series mostly up to 91.7 µM. In short, it runs like this:
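Human neuroblastoma SK-N-SH, 1500 cells/well, 5 hr pre-incubation, then compound 16 hr, 37 °C. Caspase-Glo 3/7 reagent, 1 hr RT, luminescence. Norm. to DMSO/10 uM staurosporine; Hill-fit AC50.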

Test [16] can be described thus: Cellular Toxicity (caspase-3) H-4-II-E (AID 663).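 Also: cells exposed to compound for 16 hr before readout.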 The settings on record: H-4-II-E rat hepatoma, scaled: DMSO 0%, 100 µM tamoxifen 100%; series mostly up to 92.2 µM. Summed up:
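Apoptosis induction is scored as increased luminescence from caspase 3/7 substrate cleavage in rat hepatoma H-4-II-E cells exposed to compound for 16 hr. Activity is scaled between DMSO and 100 uM tamoxifen.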

Test [17] can be described thus: Cellular Toxicity (caspase-3) Hek293 (AID 664).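 Also: cells exposed to compound for 16 h at 37 °C before readout.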 The settings on record: HEK293 caspase-3 activation, DMSO = 0%, 100 µM tamoxifen = 100%; series mostly up to 92.2 µM. Summed up: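 Cells plated, 5 hr at 37 °C; compounds added; 16 hr at 37 °C; Caspase-Glo 3/7 reagent, 20 min RT; luminescence read. Activation expressed relative to DMSO and 100 uM tamoxifen, AC50 by Hill model.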

A short description of test [18]: Cellular Toxicity (caspase-3) Renal Proximal Tubule (AID 667).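 Also: cells exposed to compound for 16 hours at 37 °C before detection.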 The settings on record: renal proximal tubule cells; at 91.7 µM (top of the series), primary cells freshly taken from rat, solvent-only wells 0%, staurosporine 100% unless noted. In short, it runs like this: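 AC50 derived by standard Hill fit of concentration-response data, normalized between DMSO basal and 10 uM staurosporine as 100% stimulation. Cells: primary rat kidney proximal tubule, 16 h treatment at 37 °C.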

Test [19] in a line: qHTS Assay for Identification of Small Molecule Inducers of Hypoxia Response (AID 2120; active = well fitted curve in the direction sought with a large enough effect in the signal ratio, with a control signal flat, not every such curve was filed as active; the % refers to the signal ratio; also: 0% is about no effect). The settings on record: hypoxia response reporter cells, beta-lactamase ratio readout; series mostly up to 104 µM. In short, it runs like this: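 ME-180 HRE-bla cells plated in Opti-MEM/0.5% dialyzed FBS, rested 4-5 h, then dosed with compound titrations by pin tool. After 17 h at 37 degrees C, CCF4 dye loaded 2.5 h at RT; 460/530 nm ratio gave %Activity and AC50.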

Test [20] addresses Peroxisome proliferator-activated receptor alpha (Homo sapiens) (UniProt Q07869). Kind of test: qHTS assay for small molecule agonists of the peroxisome proliferator-activated receptor alpha (PPARalpha) signaling pathway (AID 651778). Also: % of control where 0% means no effect. As to conditions: PathHunter PPARalpha complementation, chemiluminescence, 6 h; stronger effect = higher value. In short, it runs like this: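 Chemiluminescence from complemented enzyme reported PPARalpha activation in cells after 6 hr of compound treatment at 37 C. The detection reagent was incubated for 60 min at room temperature, and compounds were scored as agonists.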

Sequence of Peroxisome proliferator-activated receptor alpha (Homo sapiens) (Q07869 whole entry, looked up): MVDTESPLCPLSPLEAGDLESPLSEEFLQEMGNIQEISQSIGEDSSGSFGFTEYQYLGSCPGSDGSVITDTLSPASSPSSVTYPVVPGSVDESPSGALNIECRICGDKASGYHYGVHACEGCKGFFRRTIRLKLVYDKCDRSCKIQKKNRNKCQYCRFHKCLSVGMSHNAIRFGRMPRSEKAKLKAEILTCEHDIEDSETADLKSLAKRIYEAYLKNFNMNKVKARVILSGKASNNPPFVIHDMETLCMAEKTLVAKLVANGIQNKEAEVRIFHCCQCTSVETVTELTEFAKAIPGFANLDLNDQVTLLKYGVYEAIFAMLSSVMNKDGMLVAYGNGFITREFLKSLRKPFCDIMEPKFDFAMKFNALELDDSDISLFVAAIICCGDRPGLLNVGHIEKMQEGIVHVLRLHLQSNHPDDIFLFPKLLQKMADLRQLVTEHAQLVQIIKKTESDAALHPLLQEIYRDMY

For the compound `CCN(CC)c1ccccc1`, the Potency in [1], in test [2] and in [3] was above 92 µM each time. Further, the activity change, negative = cytotoxicity is 4.17% in [4] and -4.65% in test [8]. Also, the Potency entry in [5], in test [6] and in test [7] was “inactive” each time. Also, the result in test [9], in test [11], in [12], in [13], in test [14] and in [15] was inactive. In addition, the compound was classed as inactive in test [16], in test [17] and in test [19]. Further, the caspase-3 activation in test [10] is -0.552%; in [18], 2.98%. Also, the max response in test [20] was -1.88%.

Consider `CC(C)(OO)c1ccccc1`, for which the Potency in [1] was above 92 µM; in [2], above 92 µM; in test [3], above 92 µM; in [6], 25.1 µM (active). The activity change, negative = cytotoxicity is -123% (active) in test [4] and -8.61% in [8]. Besides, in [5], the Potency entry was “inactive”. Moreover, the viability change, negative = cytotoxic in test [7] was -82.7% (active). The call in [9], in [11], in test [12], in [13], in [14] and in [15] was inactive. The compound was classed as inactive in test [16], in test [17] and in test [19]. The caspase-3 activation in [10] is -2.32%; in [18], -7.39%. Also, in test [20], the max response is -1.59% and -0.102%.

For `C[N+](C)(C)Cc1ccccc1`, the Potency in test [1], in test [2] and in test [3] was above 92 µM each time. For the same compound, the activity change, negative = cytotoxicity is -12.6% in [4] and 0.397% [at 91.7 µM] in test [8]. The Potency entry in test [5], in [6] and in test [7] was “inactive” in each case. The call in test [9], in test [11], in [12], in [13], in test [14] and in [15] was inactive. Besides, the outcome in test [16], in test [17] and in [19] was inactive. For the same compound, the caspase-3 activation in [10] is 0.448%; in test [18], 4.55% [at 91.7 µM]. Further, the max response in test [20] is -5.46% and 0.269%.

On to `OCC(Br)CBr` (stereo not given), for which the Potency in test [1], in test [2] and in [3] was above 92 µM in each case. Also, the values for the activity change, negative = cytotoxicity in test [4] and in test [8] were -14.7% and 0.652%, respectively. In addition, the Potency result in test [5], in test [6] and in test [7] was “inactive” each time. For the same compound, the compound was classed as inactive in test [9], in test [11], in test [12], in test [13], in [14] and in test [15]. Further, the result in [16], in [17] and in [19] was inactive. Also, the caspase-3 activation in test [10] is 0.101%; in test [18], 0.653%. In [20], the max response was -5.97%.

As for `Brc1ccc(Oc2cc(Br)c(Br)cc2Br)c(Br)c1`, the Potency in test [1], in [2] and in [3] was above 92 µM throughout. Besides, the activity change, negative = cytotoxicity is -13.1% and -22.5% in test [4]; -20.3% [at 91.7 µM] and -14.3% [at 91.7 µM] in test [8]. Moreover, the Potency entry in test [5], in test [6] and in test [7] was “inactive” throughout. The call in [9], in [11], in [12], in test [13], in [14] and in [15] was inactive. The compound was called inactive in [16], in test [17] and in test [19]. Further, the caspase-3 activation in [10] is 17.5%; in test [18] it was 12.3% [at 91.7 µM] and -6.38% [at 91.7 µM]. For the same compound, the max response in [20] was 8.87% and 4.12% and 3.75%.
